# From PubChem
# HPGD block – qHTS Assay for Inhibitors of HPGD (15-Hydroxyprostaglandin Dehydrogenase). 15-hydroxyprostaglandin dehydrogenase [NAD(+)] (Homo sapiens), P15428. purified HPGD, NADH fluorescence kinetic, PGE2 substrate. Potency, µM, for inactives: at the highest dose activity change, negative = inhibition, most hits filed as inhibitors. hit rate 4.3% among 150,000. AID 894, 2007; active means well fitted inhibition curve with a large enough effect, not every such curve was filed as active; inconclusive means small, poorly fitted or top-dose-only effect, or another doubt; inactive means no such curve, though single readings can be large or run the other way; further: potency means the concentration at half of the fitted maximal effect; on the % scale 0 is the no-effect control and ±100 the full control effect
# Target sequence (P15428 whole entry, looked up): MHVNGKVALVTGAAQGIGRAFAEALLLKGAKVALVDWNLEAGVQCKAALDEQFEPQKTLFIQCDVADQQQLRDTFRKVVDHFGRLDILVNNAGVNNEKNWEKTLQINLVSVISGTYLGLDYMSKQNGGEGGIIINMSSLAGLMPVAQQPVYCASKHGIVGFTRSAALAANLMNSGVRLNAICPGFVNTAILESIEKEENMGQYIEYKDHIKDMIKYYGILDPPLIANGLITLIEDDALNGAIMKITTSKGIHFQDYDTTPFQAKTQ
#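 20 nM HPGD preincubated 15 min at room temperature with compound in 50 mM Tris-HCl pH 8, 0.01% Tween 20. Started with 1 mM NAD+ and 30 uM prostaglandin E2; NADH fluorescence (360/450 nm) read 5 times over 30-s intervals, last minus first.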
# HTT ATP protect – qHTS Multiplex Assay to Identify Dual Action Probes in a Cell Model of Huntington: Cytoprotection (ATP). PC12 HTT-Q103 induced, cytoprotection, ATP luminescence, 40 h. Potency, µM (series often up to 56.4 µM), inactives show cytoprotection (ATP increase), hits mostly activators. hit rate 0.14% among 230,000; further: potency means the concentration at half of the fitted maximal effect; % of control where 0% means no effect; nearly all actives have a fitted effect of over 45% in size
#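 Quantitative HTS on tebufenozide-induced (100 nM) PC12 cells expressing HTTQ103 exon 1–GFP; compounds tested as a concentration series; survival measured via cellular ATP.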
# IMPase Li inh – qHTS Assay for Identifying the Cell-Membrane Permeable IMPase Inhibitors: Potentiation with Lithium | CHO-M1 cells, IP1 TR-FRET (IP-One), carbachol + lithium | Potency, µM (series often up to 59.4 µM), for inactives: at the highest dose activity, negative = IMPase inhibition, usual class: inhibitors | hit rate 0.35% among 210,000;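 further: IP1 builds up when IMPase is blocked and the TR-FRET signal falls; potency means the concentration at half of the fitted maximal effect; plate controls were basal vehicle for no effect and high inhibitor control for full effect; nearly all actives have a fitted effect of over 50% in size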
#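 CHO cells stably expressing M1 receptor (2000/well) were cultured 16–30 h, then exposed to compounds with a small lithium addition for 30 min at 37C. IP1 was measured by TR-FRET competition; AC50 from Hill fits.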
# HttQ103 aggreg – qHTS Multiplex Assay to Identify Dual Action Probes in a Cell Model of Huntington: Aggregate Formation (GFP); PC12 HttQ103-GFP aggregates, Acumen cytometry, 40 h; Potency, µM (highest dose often 46.1 µM), for inactives: at the highest dose activity change, negative = inhibition, most hits filed as inhibitors; hit rate 1.1% among 220,000; AID 1688, 2009; further: potency means the concentration at half of the fitted maximal effect; on the % scale 0 is the no-effect control and ±100 the full control effect; nearly all actives have a fitted effect of over 60% in size
#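 Compounds (qHTS titration) were added to PC12 cells expressing an ecdysone-driven HTT exon 1 Q103–GFP fusion after induction with 100 nM tebufenozide. Aggregate formation was measured as GFP objects in cell lysates.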
# ALDH1A1 block – qHTS Assay for Inhibitors of Aldehyde Dehydrogenase 1 (ALDH1A1); Aldehyde dehydrogenase 1A1 (Homo sapiens), P00352; Potency, µM (top dose mostly 75.3 µM), without a hit: at the highest dose activity, negative = inhibition, most hits filed as inhibitors; Purified ALDH1A1, NADH fluorescence, propionaldehyde substrate; hit rate 7.3% among 220,000; active means well fitted inhibition curve with a large enough effect, not every such curve was filed as active; inconclusive means small, poorly fitted or top-dose-only effect, or another doubt; inactive means no such curve, though single readings can be large or run the other way;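 further: potency means the concentration at half of the fitted maximal effect; plate controls were no enzyme wells and a reference inhibitor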
# IMPase cell inh – qHTS Assay for Identifying the Cell-Membrane Permeable IMPase Inhibitors; CHO-M1 cells, IP1 accumulation, HTRF TR-FRET ratio; inhibition (IP1 accumulation), % at 46.1 µM; 120,000 tested, under 10 active; active means well fitted curve in the direction sought with a large enough effect in the signal ratio, not every such curve was filed as active; inconclusive means small, poorly fitted or top-dose-only effect, or a change in a side signal; inactive means no such curve, though single readings can be large or run the other way; the % refers to the signal ratio;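 further: cells stimulated with carbachol in lithium chloride buffer; plate controls were DMSO basal wells for no effect and reference inhibitor wells for full effect; higher means more IMPase inhibition seen as more IP1 and lower FRET ratio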
# Target sequence (P97697 whole entry, looked up): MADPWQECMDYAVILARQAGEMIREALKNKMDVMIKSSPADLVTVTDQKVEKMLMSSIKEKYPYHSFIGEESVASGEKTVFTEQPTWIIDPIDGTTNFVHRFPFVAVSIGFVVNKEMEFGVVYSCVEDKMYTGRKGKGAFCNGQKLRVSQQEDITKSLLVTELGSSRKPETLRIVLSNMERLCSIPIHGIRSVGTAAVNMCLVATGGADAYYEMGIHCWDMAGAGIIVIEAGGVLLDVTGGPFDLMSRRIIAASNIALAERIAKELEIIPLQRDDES
#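 CHO-M1 cells (CHO stably expressing M1 receptor), compound up to 46 uM final, stimulated with carbachol (50 uM as added) in buffer with 50mM LiCl, pH 7.4, 30 min at 37C. Cytosolic IP1 read by TR-FRET; AC50 from Hill fits.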
# * hit, by the source's call; ? = inconclusive; / = no result shown; [ ] = dose if it differs, or a comment. Rows were chosen to be rich in hits. Some 9.4% of all compounds tested hit in one or more screens of this group. Unless noted, the call rests on the fitted dose curve; in most records, active means well fitted curve in the direction sought with a large enough effect; inconclusive means small, poorly fitted or top-dose-only effect, or another doubt; inactive means no such curve, though single readings can be large; an effect the other way counts as inactive or inconclusive.
SMILES,HPGD block,HTT ATP protect,IMPase Li inh,HttQ103 aggreg,ALDH1A1 block,IMPase cell inh
CCC(=O)N1CCCc2cc(S(=O)(=O)N3CCN(c4ncccn4)CC3)ccc21,-9%,5%,-16%[38.3 µM],-13%,?,6
O=C(c1ccc(S(=O)(=O)Cc2ccccc2F)c([N+](=O)[O-])c1)N1CCCCCC1,/,-10%,-2%,-22%,-15%,/
Cc1cc(C)cc(NC(=O)C(=O)NC(C)c2ccccc2)c1 (configuration not stated),/,/,/,/,/,-7
CC(=O)c1c(O)cc(C)n(-c2ccc(F)cc2)c1=O,/,-20%,-5%,0%[9.22 µM],2%,/
CC1(C)CC(=O)C(C=Nc2ccc3c(c2)OCO3)=C(O)C1,-23%,-31%,18%[38.3 µM],?,13µM*,-17
NNC(=O)c1ccc2ccccc2n1,/,-54%,13%,-25%,7.9µM*,/
COc1cc(C=O)ccc1OS(=O)(=O)c1ccccc1[N+](=O)[O-],18µM*,11%[10 µM],0%,9%,8.9µM*,/
Cc1n[nH]c(=O)[nH]c1=O,-5%,7%[40.3 µM],0%,/,11%[20.9 µM],-1[20.6 µM]
CCOc1ccc(C=Nc2cccc3ncccc23)cc1,/,5%,22%,-19%,18µM*,/
N#CC1=C2SCN(c3ccccc3)CN2C(=O)CC1c1c(Cl)cccc1Cl (configuration not stated),7.9µM*,-23%,16%[38.3 µM],6%,3.2µM*,4
CCOC(=O)CCS(=O)(=O)c1nc(-c2ccccc2)cc(C(F)(F)F)n1,16µM*,1%[0.074 µM],50%[38.3 µM],24%,-19%,0
O=C(CCC1CCCC1)Nc1ccccc1-c1ccccc1,-8%,-12%[10 µM],14%,?,20µM*,/
COc1ccc(/C=C/C(=O)NC(=S)NNC(=O)c2cccnc2)cc1OC,32µM*,-27%,-6%[38.3 µM],-14%,4%,-3
CCCC(=O)Nc1ccc(S(=O)(=O)N2CCOCC2)cc1,-4%,21%[1.9 µM],2%,11%,3.2µM*,-3
Cc1cccc(N2CCN(S(=O)(=O)c3ccc4oc(=O)c5ncn(C)c5c4c3)CC2)c1C,/,/,/,/,/,-8
CN(C)c1ccc(NC(=O)CSc2nc3ccccc3c(=O)n2C2CCCCC2)cc1,-18%,-7%,-4%[38.3 µM],-1%,7.1µM*,7
COc1ccc(NC(=O)CN2CCN(CC(=O)Nc3ccccc3Cl)CC2)c(OC)c1,1%,5%[10 µM],12%[38.3 µM],6%,?,3
COc1ccc(N2CCN(C(=O)c3ccc(Br)cc3)CC2)c([N+](=O)[O-])c1,/,?,2%,-25%,13µM*,/
CC(=O)OC[C@H]1O[C@@H](O/N=C(\C)CCC(=O)OC[C@@H]2O[C@H](C#Cc3ccccc3)C=C[C@@H]2Oc2ccc(C)cc2)[C@H](OC(C)=O)[C@@H](OC(C)=O)[C@H]1OC(C)=O,/,-6%[10 µM],/,/,4%[13.5 µM],/
CCCOC(=O)c1c(NC(=O)c2cc3ccccc3c(=O)o2)sc2c1CCC(C)C2 (configuration not stated),/,/,/,/,/,1
COc1ccccc1NC(=S)NC(NC(=O)CC(C)C)C(Cl)(Cl)Cl (configuration not stated),/,30%[10 µM],5%,9%[9.22 µM],3%,/
O=C(N[C@@H](c1ccccc1)[C@@H]1C[C@H]1C(=O)NCc1ccccc1)OCc1ccccc1,-3%,-124%,4%,/,?,/
CCCS(=O)(=O)N1CCN(Cc2ccccc2[N+](=O)[O-])CC1,/,/,1%,/,8.9µM*,/
CCc1nnc(SCc2ccc(OC)c(Br)c2)n1N,-24%,3%,-5%[38.3 µM],5%,28µM*,5
O=C(O)c1ccc2c(c1)C(=O)/C(=C/c1ccccc1)C2=O,13µM*,-11%[10 µM],3%,-15%,-15%,/
SMILES,HPGD block,HTT ATP protect,IMPase Li inh,HttQ103 aggreg,ALDH1A1 block,IMPase cell inh
CCCOc1ccc(C(=O)CCN2CCCCC2)cc1,-21%,-29%,0%[38.3 µM],10%,0.056µM*,11
Cc1ccc(S(=O)(=O)N2CCOCC2)cc1NC(=O)COC(=O)CNC(=O)c1ccc(C(C)(C)C)cc1,-11%,5%[10 µM],0%,8%,7.9µM*,/
COc1ccc(C2NC(=S)NC(C)=C2C(=O)c2ccccc2)cc1OC (configuration not stated),-13%,32%[10 µM],-2%,3%,11µM*,6
O=C(Oc1ccc2c(-c3ccccc3)cc(=O)oc2c1)c1cccs1,?,10%[10 µM],-2%,-22%,11µM*,/
Cc1cc(NS(=O)(=O)c2ccc(NC(=S)NC(=O)c3ccc(Cl)cc3Cl)cc2)no1,25µM*,-17%,-3%[38.3 µM],3%,0%,1
CC(=O)N[C@@H](Cc1c[nH]c2ccccc12)C(=O)O,-16%,?,0%,/,4%,/
CC1=NCC[N@@+]1(CCc1ccccc1)Cc1ccccc1,-5%,14%[10 µM],8%,/,-9%[13.5 µM],/
S=c1[nH]nc(-c2ccc(Cl)cc2)n1/N=C/C=C/c1ccco1,/,5%[10 µM],/,24%[9.22 µM],/,/
O=C(Nc1cnn(Cc2ccc(Cl)cc2)c1)c1ccc([N+](=O)[O-])cc1,-13%,2%,6%[38.3 µM],2%,5%,8
N#C/C(=C\c1ccc(-c2cccc(Cl)c2)o1)C(=O)Nc1cccc(C(F)(F)F)c1,/,/,/,/,/,1
CCCCCN1C(C(=O)c2ccccc2)=C(NC(=O)c2ccccc2Cl)c2ccccc2S1(=O)=O,/,/,/,/,/,7
Cc1scc(C(=O)N2CCN(c3ccc(Cl)cc3)CC2)c1C,/,3%[10 µM],7%,-1%,20µM*,/
CC(=O)Nc1ccc2nc(-c3ccc(Br)o3)[nH]c2c1,-22%,18%[0.074 µM],2%,12%,32µM*,/
COc1cccc(Cn2c(=O)c(-c3cccs3)nc3cncnc32)c1,/,9%,10%,/,-11%,/
N#C/C(=C\c1ccc(O)c(O)c1)C(=O)NCCCCc1ccccc1,8.9µM*,-45%,32%,/,?,2
CCc1ccc(NC(=O)CCN2C(=O)c3cccnc3C2=O)cc1,-7%,-11%,3%[38.3 µM],12%,-4%,1
C=CCN(C(=O)c1cccc(S(=O)(=O)N2CCN(C)CC2)c1)c1nc(-c2ccccc2)cs1,-21%,-25%,34%[38.3 µM],?,-15%,6
COc1cc2c(cc1OC)C(c1ccccc1)CC2=O (configuration not stated),/,17%[10 µM],/,-15%[9.22 µM],/,/
O=C1C=CC(=O)c2c(O)c(Cl)c(Cl)c(O)c21,?,/,113%,/,1.3µM*,/
